Assay outcomes as filed in PubChem.
Anthrax LF prot = inhibitors of Bacillus anthracis lethal factor protease; P15917; multiplex microsphere protease cleavage assay, LF; inhibition, % at 10 µM; 360,000 tested, 0.12% active; AID 588501
Target sequence (P15917 whole entry, looked up): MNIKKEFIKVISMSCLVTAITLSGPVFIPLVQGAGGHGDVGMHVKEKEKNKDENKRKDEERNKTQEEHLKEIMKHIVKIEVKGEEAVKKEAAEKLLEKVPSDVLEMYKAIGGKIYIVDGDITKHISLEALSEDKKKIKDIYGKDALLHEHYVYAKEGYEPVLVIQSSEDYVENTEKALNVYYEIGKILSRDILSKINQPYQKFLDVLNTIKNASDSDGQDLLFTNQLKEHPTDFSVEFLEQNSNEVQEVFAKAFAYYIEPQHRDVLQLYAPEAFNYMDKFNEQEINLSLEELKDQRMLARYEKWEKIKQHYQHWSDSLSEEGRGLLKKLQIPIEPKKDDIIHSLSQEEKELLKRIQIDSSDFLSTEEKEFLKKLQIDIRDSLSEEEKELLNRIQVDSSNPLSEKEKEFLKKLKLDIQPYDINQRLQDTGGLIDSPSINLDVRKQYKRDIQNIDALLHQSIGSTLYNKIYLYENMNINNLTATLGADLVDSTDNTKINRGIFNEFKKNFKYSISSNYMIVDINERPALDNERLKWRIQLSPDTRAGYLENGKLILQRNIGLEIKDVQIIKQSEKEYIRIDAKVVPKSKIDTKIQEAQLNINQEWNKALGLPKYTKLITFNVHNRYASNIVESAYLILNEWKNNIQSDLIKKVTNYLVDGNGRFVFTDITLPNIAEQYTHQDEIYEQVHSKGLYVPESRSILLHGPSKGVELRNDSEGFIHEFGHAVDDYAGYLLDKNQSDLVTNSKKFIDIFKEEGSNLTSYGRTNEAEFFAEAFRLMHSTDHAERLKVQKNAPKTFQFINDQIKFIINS
Autofluor counter = compound fluorescence in toxin protease inhibitor counterscreen. 360,000 tested, 3.1% active. fluorescence intensity (concentration not given with the values). compound autofluorescence counterscreen, microsphere flow cytometry; stronger effect = higher value; in the data active = fluorescence intensity above about 16000; inconclusive = no clear call, values can overlap the other calls
BJeLR viability = kills HRASV12-expressing BJeLR cells; BJeLR (HRASV12) viability, CellTiter-Glo ATP luminescence, 48 h; inhibition, % (test concentration not listed); 300,000 tested, 0.17% active; AID 1554; in the data active = inhibition above about 50%; inconclusive = no clear call, values can overlap the other calls
BoNT A protease = inhibitors of Botulinum neurotoxin A light chain protease. multiplex microsphere protease substrate cleavage, flow cytometry. inhibition, % at 10 µM. 360,000 tested, 0.17% active. AID 588499
BoNT-F LC inh = blocks Botulinum neurotoxin F light chain protease; inhibition, % at 10 µM; Multiplex microsphere protease cleavage assay, flow cytometry; AID 588497; 360,000 tested, 0.22% active; in the data active = inhibition above about 35%, passing the limit was not always enough; inconclusive = no clear call, values can overlap the other calls
Numbers stand for hits; 0 = inactive; ? = inconclusive; - = not tested or not shown. A selection: hits, their analogues and other compounds. The true share with any hit is near 3.5%. Rule as the data show it, unless noted: active = inhibition above about 30%; inconclusive = no clear call, values can overlap the other calls; inactive = below that.

SMILES	Anthrax LF prot	Autofluor counter	BJeLR viability	BoNT A protease	BoNT-F LC inh
COc1ccc(C2NC(=O)c3ccccc3O2)c(OC)c1OC (stereo not drawn)	0	0	0	0	0
Cc1nc(C)c(C(=O)Nc2ccc(Oc3ccccc3)cc2)o1	0	19915	0	0	0
CCOc1nc(-c2ccccc2)ccc1-c1noc(-c2ccncc2)n1	0	0	0	0	0
CCOc1ccc(CCN2C(=O)C(=O)N([C@@H](CC(C)C)CN3CCC[C@H]3CN3C(=O)C(=O)NC[C@@H]3Cc3ccccc3)C[C@@H]2Cc2ccccc2)cc1	0	0	-	0	0
Cc1cc(C)cc(NC(=O)/C=C/c2ccc([N+](=O)[O-])s2)c1	0	0	0	0	0
O=C(O)C[C@H](O)C[C@H](O)/C=C/c1c(C2CC2)nc2ccccc2c1-c1ccc(F)cc1	-	-	53	-	-
Cc1ccc(-c2csc(C(O)c3ccc(F)c(F)c3)n2)cc1C (stereo not drawn)	0	0	-	0	0
CC(C)C(=O)Nc1ccc2c(c1)Cc1cc(NC(=O)C(C)C)ccc1-2	0	0	0	0	0
COc1ccc(CN2C(=O)c3cccnc3C2Nc2cc(Cl)ccc2OC)cc1 (stereo not drawn)	0	21495	0	0	0
O=C(CNS(=O)(=O)c1ccc(C(=O)N2CCOCC2)cc1)N1CCOCC1	0	0	0	0	0
Cc1cc(NCc2ccccc2)nc(-c2ccccc2O)n1	0	20264	0	?	0
COCCCn1c(SCc2ccc(OC)cc2)nc2cc(OC)c(OC)cc2c1=N	0	23040	0	0	0
CC(=O)Nc1ccc2c(c1)nc1n2CCOC1	0	24292	0	?	0
CC(Sc1nnc2n1CCCCC2)C(=O)Nc1ccc(S(N)(=O)=O)cc1 (stereo not drawn)	0	0	-	0	0
Cc1cc(C(=O)NCCCN2CCCC2=O)no1	0	26454	0	?	0
CCc1nnc(SCCSc2nnc(CC)n2N)n1N	0	0	0	0	0
NNc1ccccc1C(F)(F)F	0	0	-	0	0
Cc1c(C(C)(C)C)c(C=S)n2ccccc12	0	21631	0	?	0
CS(=O)(=O)N(CC(=O)N1CCc2ccccc2C1)c1cccc(Br)c1	-	-	0	-	-
OC[C@@H]1CN(Cc2ccc3c(c2)OCO3)C[C@H](n2cnc3c(NCc4ccncc4)ncnc32)O1	0	0	-	0	0
FC(F)(F)c1ccc(Oc2ccc3c(C(F)(F)F)cc(C(F)(F)F)nc3n2)cc1	0	22830	0	0	0
COc1ccc2cc(/C=N/NC(=O)CN(c3ccccc3C)S(=O)(=O)c3ccccc3)c(Cl)nc2c1	0	0	0	0	0
CC(=O)Nc1ccc(NC(=O)CSCCc2ccccn2)cc1	0	19811	0	0	0
Fc1ccccc1Nc1ncnc2c1nnn2Cc1ccccc1	0	0	0	0	0
CC1(C(=O)NCc2ccccc2)CCC(=O)N1CCCn1ccnc1 (stereo not drawn)	0	0	-	0	0
SMILES	Anthrax LF prot	Autofluor counter	BJeLR viability	BoNT A protease	BoNT-F LC inh
CCOc1ccc(CCNC(=O)CCc2c(C)nc3ncnn3c2C)cc1OCC	0	0	0	0	0
O=C(Oc1ccccc1C(=O)N1CCOCC1)c1ccc(Br)cc1	0	20205	0	?	0
Cc1cc2n(n1)SC(Nc1cccc3ccccc13)N2 (stereo not drawn)	0	17932	0	0	0
CC(C)NC(=O)c1sc2nc(-c3cccs3)cc(-c3cccs3)c2c1N	-	-	0	-	-
O=C(C1CCC1)N1CCN(S(=O)(=O)c2ccc(F)cc2)CC1	0	?	0	0	0
Cc1cc(C)nc(Nc2nc(C(N)Cc3ccccc3)cs2)n1 (stereo not drawn)	0	0	-	0	0
Cc1cc2ncn(-c3ncnc4scc(-c5ccccc5)c34)c2cc1C	0	24244	0	?	0
COC(=O)COc1ccc(S(=O)(=O)Nc2cc(OC)ccc2OC)cc1	-	-	0	-	-
COc1ccc(C2CC(=O)C3=C(C2)NC(C)=C(C(=O)Nc2ccccc2C)C3c2coc3ccc(C)cc3c2=O)cc1OC (stereo not drawn)	0	23361	-	?	0
O=C(c1cc(-c2ccco2)on1)N1CCN(C(c2ccccc2)c2ccccc2)CC1	0	21890	0	0	0
Cc1sc(-n2c(C)cc(/C=N/n3cnnc3)c2C)c(C#N)c1C	0	22786	0	0	0
Cc1nc2c(C(=O)O)cnn2c(C)c1Cc1ccccc1F	0	19848	0	?	0
O=C(CCCCCN1C(=O)c2cccc3cccc(c23)C1=O)NCc1cccnc1	0	0	80	0	0
Cc1nc2cc(-c3ccccc3)sc2c(=O)n1N	0	0	79	0	0
Cc1ccc(C(=O)N/C(=C\c2cccs2)C(=O)NCCc2c[nH]c3ccccc23)cc1C	0	16774	0	0	0
Cc1ccc(NC(=O)c2noc3c2CCCCC3)cc1	0	22657	0	0	0
CCCc1nc2c(C)ccc(C)c2c(N)c1CC	0	22777	0	?	0
Cc1ccc(S(=O)(=O)N2CCCC2C(=O)Nc2nc3ccccc3s2)cc1 (stereo not drawn)	0	20751	0	0	0
COc1ccc(CCc2nnc(CCC(=O)NCc3cnc4ccccn34)o2)cc1	0	0	0	0	0
CCOC(=O)N1CCC(NC(=O)C2CCN(c3ccc(N4CCOCC4)nn3)CC2)CC1	0	23805	0	0	0
COc1ccccc1NC(=O)c1ccccc1C(=O)O	0	0	0	0	0
O=C(O)CCc1ccc(-c2ccc(Br)cc2)o1	0	23745	0	?	0
CCn1c(COc2ccccc2)nnc1SCC(=O)CC(=O)Nc1ccccc1OC	0	21864	0	0	0
COc1ccccc1C(CNC(=O)c1cccc(S(=O)(=O)Nc2ccc(F)cc2)c1)N1CCCC1 (stereo not drawn)	0	25818	-	0	0
c1ccc(-c2nc3ccccc3o2)nc1	0	0	0	0	0
SMILES	Anthrax LF prot	Autofluor counter	BJeLR viability	BoNT A protease	BoNT-F LC inh
CCOC(=O)N1CCN(C(=O)CN(Cc2ccc(Cl)cc2)S(C)(=O)=O)CC1	0	0	0	0	0
COc1ccc(NC(=O)c2ocnc2C)cc1OC	0	0	0	0	0
CC(=O)c1cccc(NC(=O)CSCc2ccc(Br)cc2)c1	0	0	0	0	0
Cc1ccc(S(=O)(=O)CC(=O)N2CCOCC2)cc1	0	0	0	0	0
CSc1ccccc1-n1nnnc1SCC(=O)Nc1ccccc1C	0	20932	0	0	0
O=c1c2ccccc2nc(SCc2nnc(-c3ccccc3)o2)n1-c1ccccc1	0	0	0	0	0
C/C(=N\NC(=O)Cc1csc(N2CCOCC2)n1)c1ccccc1	0	21300	0	?	0
Cc1ccc(S(=O)(=O)N2CCC[C@H]2C(=O)Nc2ccccc2C)cc1	0	0	-	0	0
CCOc1ccc(C(=O)CN2CCN(S(=O)(=O)c3ccc(OC)cc3)CC2)cc1	0	0	0	0	0
